Test results from PubChem BioAssay (EPA / NIEHS).
Records with an inconclusive call do not appear. Active and inactive are the calls of the source. How the source made its calls: active means hit-call score of the fitted dose curve at least 0.9, where 1 is the maximum; inconclusive means response in the unintended direction; inactive means score below 0.9.

Test: ACEA_AR_antagonist_AUC_viability: ACEA Biosciences xCELLigence Real-Time Cell Analysis on Androgen Receptor Antagonism for Viability (AID 2283776);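 further: area under impedance growth curve at 80 h after dosing as viability; hits lower the growth signal relative to DMSO meaning cytotoxicity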
Method in brief: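 22Rv1 human prostate cancer cells were seeded on electrode plates, monitored overnight, then exposed to eight 1:4 dilutions from 100 uM final. Impedance-based growth kinetics at 80 h gave an AUC viability endpoint normalized to DMSO.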

| SMILES | outcome | AC50 |
| --- | --- | --- |
| C=C(C)C#N | inactive | – |
| CCC[CH2][Sn]([CH2]CCC)([CH2]CCC)[O]C(=O)c1ccccc1 | – | 1.06 µM (active) |
| C=CCc1ccc(OC)cc1 | inactive | – |
| Clc1ccc(COC(Cn2ccnc2)c2ccc(Cl)cc2Cl)cc1 (stereo not given) | – | 7.1 µM (active) |
| O=C1C2(Cl)C3(Cl)C4(Cl)C(Cl)(Cl)C5(Cl)C3(Cl)C1(Cl)C5(Cl)C24Cl (stereo not given) | – | 7.14 µM (active) |
| N#CN=C(N)N | inactive | – |
| CCCCCCCCSC(=O)Oc1cc(Cl)nnc1-c1ccccc1 | inactive | – |
| C=C(C)C(=O)[O][Sn]([CH2]CCC)([CH2]CCC)[CH2]CCC | – | 1.35 µM (active) |
| Cl/C=C\C[N+]12CN3CN(CN(C3)C1)C2 | inactive | – |
| O=[N+]([O-])c1ccc(O)c([N+](=O)[O-])c1 | – | 50 µM (active) |
| O=c1[nH]c(=O)[nH]c(=O)[nH]1 | inactive | – |
| O=C(Cc1ccccc1)c1ccccc1 | inactive | – |
| CC(=O)C=C(C)C | inactive | – |
| Cl/C=C/Cl | inactive | – |
| CCN1CCC2(CC1)COc1cc3c(cc12)N(C(=O)c1ccc(-c2ccc(-c4nnc(C)o4)cc2C)cc1)CC3 | – | 10.4 µM (active) |
